Assay [1] has as its target Retinoic acid receptor RXR-alpha (Homo sapiens) (UniProt P19793). Kind of assay: qHTS assay for small molecule antagonists of retinoid X receptor alpha signaling (AID 588546; active = well fitted inhibition curve with a large enough effect in the signal ratio, with a control signal flat, not every such curve was filed as active; the % refers to the signal ratio;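 also: cells stimulated with 9-cis-retinoic acid as agonist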). As to conditions: HEK293T RXRa-UAS-bla, beta-lactamase ratio, antagonist mode. The procedure, abridged:
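Beta-lactamase reporter inhibition, read as CCF4 fluorescence ratio (ex 405, em 460/530 nm) after 2 h at RT. HEK293T UAS-bla cells, 2500/well, were stimulated with 9-cis-RA at 500 or 100 nM final alongside test compound for 18 h at 37 C.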
On the technique in general: Quantitative high-throughput screening tests each substance at several concentrations.

In assay [2] the target is Androgen receptor (Homo sapiens) (UniProt P10275). Kind of assay: qHTS assay for small molecule agonists of androgen receptor signaling (AID 588515; active = well fitted curve in the direction sought with a large enough effect in the signal ratio, with a control signal flat; the % refers to the signal ratio). As to conditions: AR-UAS-bla HEK293, beta-lactamase ratio, agonist 16 h; stronger effect = higher value. The procedure, abridged: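 Stimulation of an AR-responsive β-lactamase reporter in GripTite HEK293 cells was measured after 16 h compound exposure at 37 °C, via CCF4 fluorescence after 2 h RT. EC50 from Hill fits, normalized to R1881 at 30 nM.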

Assay [3] has the same target. Kind of assay: qHTS assay for small molecule antagonists of androgen receptor signaling (AID 588516; active = well fitted curve in the direction sought with a large enough effect in the signal ratio, with a control signal flat, not every such curve was filed as active; the % refers to the signal ratio). As to conditions: AR-UAS-bla HEK293, beta-lactamase ratio, antagonist mode, 16 h; series mostly up to 76.8 µM. The procedure, abridged: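 Antagonist-mode qHTS: inhibition of R1881 (10 nM)-driven beta-lactamase expression in GripTite HEK 293 cells is measured after 16 h; values are Hill-derived IC50s normalized between R1881 and DMSO wells.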

This is an account of results in PubChem BioAssay (NCATS).

Records with an inconclusive call do not appear. Values without a mark were called inactive. Calls of active or inactive are those of the source.
% is scaled to controls: 0 for no effect and ±100 for the full control effect.

Sequence of Androgen receptor (Homo sapiens) (P10275 whole entry, looked up): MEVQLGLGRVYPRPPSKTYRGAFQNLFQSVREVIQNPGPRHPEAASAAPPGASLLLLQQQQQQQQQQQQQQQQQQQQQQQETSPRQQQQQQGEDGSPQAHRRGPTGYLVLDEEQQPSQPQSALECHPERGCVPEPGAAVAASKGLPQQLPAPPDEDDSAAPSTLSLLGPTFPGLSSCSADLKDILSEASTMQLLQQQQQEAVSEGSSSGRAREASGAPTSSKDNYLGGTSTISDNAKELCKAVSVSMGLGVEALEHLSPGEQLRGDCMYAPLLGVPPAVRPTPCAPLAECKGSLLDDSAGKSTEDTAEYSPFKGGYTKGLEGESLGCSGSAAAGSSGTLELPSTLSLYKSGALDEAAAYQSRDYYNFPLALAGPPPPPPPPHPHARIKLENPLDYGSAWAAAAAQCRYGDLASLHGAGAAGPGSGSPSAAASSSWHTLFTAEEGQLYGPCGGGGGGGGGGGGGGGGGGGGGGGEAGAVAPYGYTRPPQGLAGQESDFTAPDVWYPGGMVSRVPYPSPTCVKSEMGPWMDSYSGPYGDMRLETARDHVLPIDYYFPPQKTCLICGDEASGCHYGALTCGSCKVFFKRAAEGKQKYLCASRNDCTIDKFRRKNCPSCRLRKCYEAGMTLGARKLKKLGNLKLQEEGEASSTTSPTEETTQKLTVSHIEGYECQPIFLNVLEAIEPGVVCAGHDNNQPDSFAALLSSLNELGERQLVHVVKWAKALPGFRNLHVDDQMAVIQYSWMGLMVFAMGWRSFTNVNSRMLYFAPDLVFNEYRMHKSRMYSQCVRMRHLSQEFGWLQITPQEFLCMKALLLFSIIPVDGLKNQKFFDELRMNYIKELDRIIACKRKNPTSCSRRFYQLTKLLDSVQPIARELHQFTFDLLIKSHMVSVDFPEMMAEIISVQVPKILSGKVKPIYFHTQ
Sequence of Retinoic acid receptor RXR-alpha (Homo sapiens) (P19793 whole entry, looked up): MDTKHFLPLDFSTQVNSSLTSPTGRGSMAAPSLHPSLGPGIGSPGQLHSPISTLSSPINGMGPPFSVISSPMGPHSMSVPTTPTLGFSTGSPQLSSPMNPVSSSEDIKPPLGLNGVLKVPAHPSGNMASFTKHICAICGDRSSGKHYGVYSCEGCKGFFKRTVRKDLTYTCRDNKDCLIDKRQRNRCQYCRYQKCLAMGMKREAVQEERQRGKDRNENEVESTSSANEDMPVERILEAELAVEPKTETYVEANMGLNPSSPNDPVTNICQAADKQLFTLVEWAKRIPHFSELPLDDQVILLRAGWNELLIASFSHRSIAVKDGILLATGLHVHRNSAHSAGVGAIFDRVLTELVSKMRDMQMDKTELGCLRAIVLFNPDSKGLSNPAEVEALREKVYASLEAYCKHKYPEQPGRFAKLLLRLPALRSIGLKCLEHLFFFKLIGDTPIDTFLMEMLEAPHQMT

On to `C=CC(C)(CCC=C(C)C)OC(C)=O` (stereo not drawn), for which, in assay [1], the max response was -7.97%.

Turning to `CC1=C2[C@H](/C=C(\C)C(=O)O)CC[C@@H](C)[C@H]2CC1`, in assay [2], the activation was -0.457%. In addition, the result in assay [3] was inactive.
